Experimental data: PubChem BioAssay (NCATS)
Results filed as inconclusive are left out. The source made the active and inactive calls. Calls come from the whole dose curve; as a rule, active = well fitted curve in the direction sought with a large enough effect; inconclusive = small, poorly fitted or top-dose-only effect, or another doubt; inactive = no such curve, though single readings can be large; an effect the other way counts as inactive or inconclusive.

What was measured:
[1] = biological target: Cellular tumor antigen p53 (Homo sapiens) (UniProt P04637); test: Primary qHTS for small molecule compounds that upregulate eGFP-tagged delta133p53alpha (in N-terminal) cells. (AID 2060322); details: NCI-H358 eGFP-delta133p53alpha fluorescence, 24 h; activation: stronger effect = higher value; note: nearly all actives have a fitted effect of over 75% in size; note: potency is the fitted concentration of half-maximal effect;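 for activation: cells pre-induced with doxycycline then dosed without doxycycline; series mostly up to about 56 µM; 0% = DMSO vehicle and 100% = reference activator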
Cellular tumor antigen p53 (Homo sapiens), sequence (P04637 whole entry, looked up): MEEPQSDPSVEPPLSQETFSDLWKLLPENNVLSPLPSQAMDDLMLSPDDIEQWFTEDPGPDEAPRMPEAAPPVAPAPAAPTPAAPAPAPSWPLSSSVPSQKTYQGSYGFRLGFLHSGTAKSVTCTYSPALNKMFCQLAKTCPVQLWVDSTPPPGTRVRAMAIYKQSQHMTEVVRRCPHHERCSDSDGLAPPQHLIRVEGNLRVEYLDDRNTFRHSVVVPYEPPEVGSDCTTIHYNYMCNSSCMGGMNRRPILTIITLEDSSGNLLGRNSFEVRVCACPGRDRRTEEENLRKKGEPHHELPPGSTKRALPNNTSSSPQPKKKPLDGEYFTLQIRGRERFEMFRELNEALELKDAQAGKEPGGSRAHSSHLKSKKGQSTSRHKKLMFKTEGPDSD
Method in brief: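 NCI-H358 cells pre-induced 24 h with 10 ng/ml doxycycline for eGFP-delta133p53alpha, plated dox-free and exposed 24 h at 37C to titrated compounds. Fixed, Hoechst-stained; gated GFP peak intensity by laser scanning cytometry, normalized to DMSO (0%) and 57.5 uM 5-azacytidine (100%).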

[2] = biological target: Aldehyde dehydrogenase, mitochondrial (Homo sapiens) (UniProt P05091); test: qHTS for Inhibitors of the Aldehyde Dehydrogenase Family (ALDH2) Primary screen (AID 2061308);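 note: plate controls were vehicle for no effect and reference inhibitor for full effect; nearly all actives have a fitted effect of over 55% in size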
[3] = biological target: Retinaldehyde dehydrogenase 3 (Homo sapiens) (UniProt P47895); test: qHTS for Inhibitors of the Aldehyde Dehydrogenase Family (ALDH1A3) Validation screen (AID 2061312); note: % is set by controls: 0 for no effect and ±100 for the full control effect; nearly all actives have a fitted effect of over 45% in size
[4] = biological target: Retinaldehyde dehydrogenase 3 (Homo sapiens) (UniProt P47895); test: qHTS for Inhibitors of the Aldehyde Dehydrogenase Family (ALDH1A3) Primary screen (AID 2061315);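 note: plate controls were DMSO vehicle for no effect and reference inhibitor for full effect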

Oc1ccccc1-c1cc(-c2ccccc2F)[nH]n1
inactive: activation [1] -12.9% | Potency [2] | Potency [3] | Potency [4]

O=C(OC1CN2CCC1CC2)N1CCc2ccccc2C1c1ccccc1 (stereo not drawn)
inactive: activation [1] -3.82% | Potency [2] | Potency [3] | Potency [4]

Cn1ncnc1COc1nn2c(-c3cc(F)ccc3F)nnc2cc1C(C)(C)C
inactive: activation [1] -11.9% | Potency [2] | Potency [3] | Potency [4]

COc1ccc([C@H]2CNC(=O)C2)cc1OC1CCCC1
inactive: activation [1] -26.3% | Potency [2] | Potency [3] | Potency [4]

CCNC(=O)N1CCCN(c2ccc(C(=O)NCCc3ccc(Cl)cc3Cl)cc2NC(=O)c2cccc(Cl)c2)CC1
inactive: activation [1] 1.91% | Potency [2] | Potency [3] | Potency [4]

CCOC(=O)CCN(C(=O)c1ccc2c(c1)nc(CNc1ccc(C(=N)N)cc1)n2C)c1ccccn1
inactive: activation [1] -4.77% | Potency [2] | Potency [3] | Potency [4]

O=C(CSc1nc2c(c(=O)n1-c1ccccc1)SCC2)Nc1ccc(-c2ccccc2)cn1
inactive: activation [1] 11.5% | Potency [2] | Potency [3] | Potency [4]

Cc1ccc(NC(=O)C(=O)NC2CC(C)(C)NC(C)(C)C2)cc1
inactive: activation [1] -13.4% | Potency [2] | Potency [3] | Potency [4]

COc1cc2ncnc(Oc3ccc(CC(=O)Nc4cnn(C(C)C)c4)cc3)c2cc1OC
inactive: activation [1] 4.77% | Potency [2] | Potency [3] | Potency [4]

CC(C)(F)C[C@@H](N[C@@H](c1ccc(-c2ccc(S(C)(=O)=O)cc2)cc1)C(F)(F)F)C(=O)NC1(C#N)CC1
inactive: activation [1] -8.11% | Potency [2] | Potency [3] | Potency [4]

Cc1ccccc1CN1CCn2c1nc1c(c2=O)CN(Cc2ccccc2)CC1
inactive: activation [1] 0.477% | Potency [2] | Potency [3] | Potency [4]

CNc1ccc([N+](=O)[O-])c(Nc2ccc3[nH]ncc3c2)n1
inactive: Potency [2] | Potency [3] | Potency [4]
active: Potency [1] 10.7 µM

O=C(O)c1cc(N(Cc2ccc(C3CCCCC3)cc2)C(=O)c2ccc(Oc3ccccc3)cc2)ccc1O
inactive: activation [1] -2.86% | Potency [2] | Potency [3] | Potency [4]

COc1ccc(-c2cnc3ccc(NCc4ccc(S(N)(=O)=O)cc4)nn23)cc1OC
inactive: activation [1] 5.73% | Potency [2] | Potency [3] | Potency [4]

CCCc1ccc(OCC(=O)N(Cc2nc(-c3cccnc3)no2)C(C)C)cc1
inactive: activation [1] -11.5% | Potency [2] | Potency [3] | Potency [4]

CS(=O)(=O)c1ccccc1N1CCN(c2nc3c(c(=O)[nH]2)CSCC3)CC1
inactive: activation [1] 11.5% | Potency [2] | Potency [3] | Potency [4]

COc1cccc(CN(C(=O)CC(C)(C)C)C2CC(C(=O)N3CCNCC3)N(Cc3ccc4c(c3)OCO4)C2)c1 (stereo not drawn)
inactive: activation [1] -10% | Potency [2] | Potency [3] | Potency [4]

COc1cc(Br)c(Nc2nc(-c3c(C)nc4ncccn34)cs2)c(Br)c1
inactive: activation [1] 14.8% | Potency [2] | Potency [3] | Potency [4]

N[C@@H]1c2cccnc2[C@H](OC(=O)N2CCC(n3c(=O)[nH]c4ncccc43)CC2)CC[C@H]1c1cccc(F)c1F
inactive: activation [1] -10.5% | Potency [2] | Potency [3] | Potency [4]

O=C(Nc1ccn(Cc2ccc(O)cc2C(F)(F)F)n1)c1c(F)cccc1F
inactive: activation [1] -13.4% | Potency [2] | Potency [3] | Potency [4]

COc1cccc(C(=O)N2CCN(C(=O)COc3cccc(C)c3)CC2)c1OC
inactive: activation [1] 4.77% | Potency [2] | Potency [3] | Potency [4]

CN(C)C(=O)NC1CCC(CCN2CCN(c3cccc(Cl)c3Cl)CC2)CC1 (stereo not drawn)
inactive: activation [1] -1.91% | activity change, negative = inhibition [2] 8.14% [at 11.2 µM] | activity change, negative = inhibition [3] 7.05% [at 20.1 µM] | activity change, negative = inhibition [4] -11.6% [at 11.2 µM]

Oc1ccc2nc(CN3CCC(Cc4ccccc4F)CC3)[nH]c2c1
inactive: activation [1] -1.91% | Potency [2] | Potency [3] | Potency [4]

CCN=C1N[C@@H]2[C@@H](O)[C@H](O)[C@@H](CO)O[C@@H]2S1
inactive: activation [1] 1.43% | Potency [2] | Potency [3] | Potency [4]

CC(c1ncncc1F)C(O)(Cn1cncn1)c1ccc(F)cc1F (stereo not drawn)
inactive: activation [1] 0.477% | Potency [2] | Potency [3] | Potency [4]

CNC(C)C(=O)NC(C(=O)N1CCCC1c1nc(C(=O)c2ccc(F)cc2)cs1)C1CCCCC1 (stereo not drawn)
inactive: activation [1] 17.2% | Potency [2] | Potency [3] | Potency [4]

CCC(COC)n1nnc2c(Nc3ccc(OC)cc3C)nc(C)cc21 (stereo not drawn)
inactive: activation [1] -5.25% | Potency [2] | Potency [3] | Potency [4]

CCCC(=O)C1CCN(c2ncnc3c2CN(C(=O)c2ccc(-c4ccccc4)cc2)CC3)CC1
inactive: activation [1] -12.4% | Potency [2] | Potency [3] | Potency [4]

O=C(NCc1ccccc1)c1ccc2c(=O)n(-c3cccc(C(F)(F)F)c3)c(=S)[nH]c2c1
inactive: activation [1] -9.55% | Potency [2] | Potency [3] | Potency [4]

CC1(C(=O)Nc2ccc(F)nc2)CCCN1c1nc(Nc2cc(C3CC3)[nH]n2)c2cccn2n1 (stereo not drawn)
inactive: Potency [2] | Potency [3] | Potency [4]
active: Potency [1] 30.1 µM

CC(C)(C[C@@](O)(Cc1cc2ccncc2[nH]1)C(F)(F)F)c1cc(F)ccc1O
inactive: activation [1] 13.4% | Potency [2] | Potency [3] | Potency [4]

CCOc1c2c(c(OCC)c3ccccc13)C(=O)N(c1ccc(CC(=O)NS(=O)(=O)c3ccccc3)cc1)C2
inactive: activation [1] -25.3% | Potency [2] | Potency [3] | Potency [4]
